# Laboratory results from PubChem BioAssay AID2540 (Sanford-Burnham Center for Chemical Genomics, 2010).
# The whole screen tested about 330,000 compounds, of which about 4,100 (1.2%) were called active. The full list was thinned out, with actives kept by preference. A number with no mark means an inactive call. Cut-off read from the data, not from the text of the source: active = inhibition above about 50%; inactive = the rest.
# Target: Sentrin-specific protease 8 (Homo sapiens) (UniProt Q96LD8)
# Experiment: SENP8 protease inhibitors, primary screen, biochemical, luminescence (AID 2540)
# Details: purified SENP8, Z-RLRGG-aminoluciferin cleavage, at 10 µM, stronger effect = higher value
# Sentrin-specific protease 8 (Homo sapiens), sequence (Q96LD8 whole entry, looked up): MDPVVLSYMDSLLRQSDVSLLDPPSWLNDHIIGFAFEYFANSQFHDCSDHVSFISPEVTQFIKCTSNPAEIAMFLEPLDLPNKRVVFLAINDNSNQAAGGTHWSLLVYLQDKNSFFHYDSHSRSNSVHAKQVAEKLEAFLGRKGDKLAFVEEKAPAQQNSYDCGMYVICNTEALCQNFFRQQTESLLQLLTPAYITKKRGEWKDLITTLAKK
row,SMILES,inhibition
1,COc1cccc(NC(=O)CSc2nnc(C3CCCCC3)n2N)c1,6.19%
2,CC(=O)N1CCN(C(=O)C2(NC(=O)Nc3ccc(C)cc3)CCCCC2)CC1,5.59%
3,CN(C(=O)CSc1nncc2ccccc12)C1CCCCC1,-9.8%
4,Cc1ccc(-c2cc(N)on2)cc1,-6.42%
5,CC(C)N(C(=O)Cn1cc(S(=O)(=O)CC(=O)N2CCOCC2)c2ccccc21)C(C)C,-2.24%
6,O=C(O)c1ccc(N/N=C/c2ccc3ncccc3c2)cc1,97.1% (active)
7,Cc1ccc(-c2nc(-c3ccncc3)no2)c(C)c1,42.8%
8,CC1(C)CC(=O)C(C2c3ccccc3S(=O)(=O)c3ccccc32)C(=O)C1,-0.512%
9,COc1cccc2sc(Nc3nc(C)c(C(C)=O)s3)nc12,66.7% (active)
10,N=c1oc2ccccc2cc1C(=O)N/N=C/c1ccccc1,86.5% (active)
11,COc1ccc(C(=O)Nc2nc(-c3ccc(S(=O)(=O)N4CCOCC4)cc3)cs2)cc1,-0.876%
12,Cc1cnc(NC(=O)c2ccccn2)s1,66.9% (active)
13,COc1ccc(CCNC(=O)CCn2c(=O)c3ccccc3n(CC(=O)NCC3CCCO3)c2=O)cc1OC (configuration not stated),-9.64%
14,COC(=O)Cc1ccc(OCC(=O)NC2CCCC2)cc1,-7.77%
15,O=C(Nc1ccc2oc(-c3ccc4ccccc4c3)nc2c1)c1cccs1,5.01%
16,Clc1ccc(CSc2nnc([C@@H]3CCCN3)o2)cc1,-0.161%
17,O=C(NN=Cc1ccc(N2CCOCC2)cc1)c1cc2ccccc2cc1O,-1.63%
18,CCOc1ccc(S(=O)(=O)N/N=C(\C)c2ccc(Cl)c(Cl)c2Cl)cc1,1.79%
19,CC(=O)c1ccc(NC(=O)c2ccc3c(Cl)c4c(nc3c2)CCCC4)cc1,-0.476%

row,SMILES,inhibition
1,O=C(Nc1nnc(S(=O)(=O)N2CCOCC2)s1)c1cccc(Br)c1,6.23%
2,COc1ccc(C(=O)Nc2cc(C)ccc2NC(=O)COc2ccccc2)cc1,-2.67%
3,Clc1ccc(-c2csc(-c3ccncc3)n2)cc1,-22.5%
4,Cc1ccc(N(Cc2ccccc2O)C(=O)c2ccccc2F)cc1,9.54%
5,CCOC(=O)C1CCCCN1Cc1ccc(OC)c(OC)c1OC (configuration not stated),-0.162%
6,CCOC(=O)C1=C(NC(=S)NC(=O)c2ccccc2)c2ccccc2CC1(C)C,-5.5%
7,N/C(=N\OC(=O)CCC1CCCCC1)c1ccccn1,70.6% (active)
8,O=C(Cn1cc(C(=O)C2CC2)c2ccccc21)Nc1ccccc1Cl,5.51%
9,Cc1ccc(/C=N/NC(=S)Nc2cccc(S(=O)(=O)N(C)C)c2)o1,1.79%
10,C/C(=N\NC(=O)c1ccc(C)cc1)C1C(=O)c2ccccc2C1=O,86.8% (active)
11,COc1ccc(/C=C2/SC(=O)N(CCCCCC(=O)Nc3ccccc3C(=O)O)C2=S)cc1,50.3% (active)
12,CC(C)(C)c1cc(NC(=O)NN2CCOCC2)nn1-c1c(Cl)cc(Cl)cc1Cl,1.46%
13,Cc1ccc(S(=O)(=O)NCCNC(C)c2ccc(Br)cc2)cc1 (configuration not stated),2.45%
14,Cc1ccc(CCCOC(=O)C[N+]2(C)CCCCC2)cc1,7.71%
15,Cc1ccc2c(c1)NCC(C(=O)NC1CCC(C)CC1)O2 (configuration not stated),-10.8%
16,Cc1c(CCO)c(=O)[nH]n1C(=O)c1c(F)cccc1F,13.4%
17,O=C(c1ccc(S(=O)(=O)c2ccccc2)cc1)N1CCCCCC1,-5.04%
18,Fc1ccc2nc(-c3ccccc3)nc(SCc3nnc(-c4ccccc4)o3)c2c1,9.5%
